Screening results (PubChem BioAssay)
CYP2C19 act = cytochrome P450 2C19 (human) activation; P33261; AID 1025; 96,000 tested, under 10 active; activation factor at 5 µM; recombinant CYP2C19, luciferin-H EGE luminescence; hits give high values; 0 = fully inhibited enzyme, 1 = untreated enzyme;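 active = activation factor of at least 2 at 5 µM in the primary screen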;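 also: 0 = wells with 2.5 mM tranylcypromine and 1 = vehicle-only wells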
Target sequence (P33261 whole entry, looked up): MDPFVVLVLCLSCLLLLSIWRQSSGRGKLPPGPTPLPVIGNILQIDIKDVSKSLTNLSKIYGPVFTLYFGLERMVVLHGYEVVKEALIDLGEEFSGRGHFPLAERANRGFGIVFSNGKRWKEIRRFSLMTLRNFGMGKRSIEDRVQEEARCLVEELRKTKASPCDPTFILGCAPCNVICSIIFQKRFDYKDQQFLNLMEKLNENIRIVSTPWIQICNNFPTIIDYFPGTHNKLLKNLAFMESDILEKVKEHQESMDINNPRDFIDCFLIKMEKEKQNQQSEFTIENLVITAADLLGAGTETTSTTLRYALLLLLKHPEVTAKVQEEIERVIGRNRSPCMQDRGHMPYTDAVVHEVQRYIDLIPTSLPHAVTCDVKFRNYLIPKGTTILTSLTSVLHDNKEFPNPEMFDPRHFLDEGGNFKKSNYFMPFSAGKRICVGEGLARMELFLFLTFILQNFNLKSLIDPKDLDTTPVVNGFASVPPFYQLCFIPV
CYP2C9 act = increases human cytochrome P450 2C9 activity; recombinant CYP2C9, luciferin-H conversion, luminescence; hits give high values; factor 1 = untreated enzyme, 0 = blocked; activation factor at 5 µM; 1.4% of 96,000 active;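 active = activation factor of 2 or more for CYP2C9 at a 5 µM dose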;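 also: 0 = sulfaphenazole-blocked wells and 1 = vehicle-only wells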
CYP2C19 inh = blocks human cytochrome P450 2C19; P33261; CYP2C19 Supersomes, luciferin-H EGE luminescence, 30 min; inhibition, % at 5 µM; 21% of 96,000 active; AID 778;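 active = CYP2C19 inhibition above a set limit at 5 µM in the primary screen, cut at about 50% in these data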;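 also: plate controls were negative control wells for no effect and 2.5 mM tranylcypromine positive control for full effect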
CYP2C9 inhib = human CYP2C9 inhibition | P11712 | CYP2C9 Supersomes, luciferin-H conversion, luminescence | 20% of 96,000 active | AID 777 | inhibition, % at 5 µM;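 active = blocking of liver enzyme CYP2C9 beyond about 50% at 5 µM, limit read from the data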
* hit, by the source's call. The list is not random: actives were taken first. Their share in the collection is about 31%.

SMILES	CYP2C19 act	CYP2C9 act	CYP2C19 inh	CYP2C9 inhib
CN(CCC(=O)Nc1ccc(Br)cc1)Cc1ccccc1	0.7	0.7	26	35
CCOC(=O)c1sc(NC(NC(=O)c2ccco2)(C(=O)OC)C(F)(F)F)nc1C (stereo not drawn)	0.9	0.4	7	56*
CCOC(=O)c1c(C)[nH]c(C(=O)Cn2c(=O)oc3ccccc32)c1C	1	0.9	-3	9
COCCCNc1nc(-c2ccncc2)nc2ccccc12	0.2	0.3	78*	71*
CCc1nnc(NC(=O)c2cccc(OC)c2)s1	0.9	0.9	14	8
O=C1Nc2ccccc2C(O)(C(=O)NCc2ccc3c(c2)OCO3)N1c1ccc(Cl)c(Cl)c1 (stereo not drawn)	1	0.9	-3	5
N/C(=N\c1nc2c(c(=O)[nH]1)CCCC2)Nc1ccccc1	1.1	1	-12	-4
CCOC(=O)c1c(NC(=O)C2CCN(S(=O)(=O)c3cccs3)CC2)sc(C)c1C	0.6	0.7	39	35
C#CCSc1nnc(CSc2nc3ccccc3s2)n1-c1ccccc1	0.1	0	85*	99*
O=C(Cn1nnc(-c2ccc(Cl)cc2)n1)NCC1CCCCC1	0.5	0.7	45	33
CC(=O)NCCn1c(SCc2ccccc2F)nc2ccccc2c1=O	0	0	98*	97*
COc1ccccc1CNC(=O)c1ccccc1N(C)S(C)(=O)=O	0.7	0.9	29	8
COc1ccc(Cl)cc1NC(=O)N1CCN(C2CCCCC2)CC1	0.2	1.9	83*	-93
COC(=O)C(C)Sc1ncnc2c1nnn2-c1ccc(F)cc1 (stereo not drawn)	0.8	0.8	19	21
COc1ccc(-c2nc3n(n2)C(c2ccccc2Cl)C(C(N)=O)=C(C)N3)cc1 (stereo not drawn)	0.5	0.8	53*	15
CCOc1cc(NC(=O)CC(C)C)c(OCC)cc1NC(=O)CCn1nnc2ccccc21	1	1	-2	2
Cc1ccc2cc(CN(Cc3ccc(F)cc3)Cc3nnnn3C3CCCC3)c(=O)[nH]c2c1	0.8	0.9	19	9
Cc1cc(C)cc(N(C(=O)CNC(=O)c2ccco2)C(C(=O)NC2CCCC2)c2cccnc2)c1 (stereo not drawn)	1.1	1	-5	-3
COc1ccc(CNC(=O)c2cc(-c3ccccc3O)n[nH]2)cc1	1.2	1.2	-20	-19
O=C(O)c1ccccc1NS(=O)(=O)c1ccccc1C(F)(F)F	1	0.3	4	66*
CCOc1cc(CNc2ccccc2)cc(Br)c1OCC(=O)NC(C)(C)C	0.5	0.5	50	46
CCC(C)(C)NC(=O)CN(C(=O)CCC(=O)Nc1ccccn1)c1ccc(F)c(Cl)c1	0.2	0.3	85*	75*
Cc1c(Br)cc(C(=O)N2CCCC2)c(C)c1C	0.1	1.9	92*	-91
COc1ccc(NC(=O)Nc2ccc(Cc3ccncc3)cc2)cc1OC	0.2	0.2	77*	78*
COc1ccc2oc(=O)c(C(=O)N3CCc4ccccc43)cc2c1	1	2.2*	0	-117
SMILES	CYP2C19 act	CYP2C9 act	CYP2C19 inh	CYP2C9 inhib
O=C(OCn1ncc(Br)c(Br)c1=O)c1ccccc1Cl	0.4	1	57*	2
C/C=C(\C)CN1CCN(c2cc(C)ccc2C)CC1	0.2	0.5	82*	55*
C=CCN(Cc1cc(OC)ccc1OC)S(=O)(=O)N(C)C	0	0.4	96*	64*
CN1CCN(c2nc3c(c(=O)[nH]c(=O)n3C)n2CCCSc2ncccn2)CC1	1.1	1	-7	4
O=C(N/N=C/c1ccc2ccccc2c1)c1ccc(COc2ccc3c(c2)CCC3)o1	0.5	0.5	48	48
Cc1ccc(-c2nc3ccccc3[nH]2)cc1NC(=S)NC(=O)c1ccccc1Br	0.6	0.4	38	63*
CCOP(=O)(c1ccc(N(C)C)cc1)C(O)c1ccc(Cl)cc1 (stereo not drawn)	0.2	1.1	80*	-10
Cc1nn(-c2ccc(F)cc2)c(Cl)c1/C=C(\CC(=O)O)c1nc2ccccc2s1	1.1	0.8	-12	17
O=C(Cn1cnc2ccccc21)NCCCN1CCOCC1	1.1	1	-9	-4
Cc1cccc(OCCCC(=O)Nc2ccc3c(c2)OCO3)c1	0.3	0.5	69*	54*
Cc1cc(C)cc(NC(=S)NC(=O)CCN2C(=O)c3ccccc3C2=O)c1	0.8	1.1	20	-8
